Data: PubChem BioAssay
Calls of active or inactive are those of the source.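 Rule for the calls, unless noted: active = inhibition at or above 50% at 10 µM; inactive = inhibition below 50%.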

Columns and labels:
[1] = inhibitors of TNFa-induced NFkB p65 translocation, primary screen, imaging, HUVEC, MLSMR starter and 10KST1 sets (AID 438;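 active = inhibition above 20% together with a positive visual image hit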;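 note: compound added about 3h40 before a 20 min TNFalpha stimulation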;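 for inhibition: signal is the nuclear over cytoplasmic p65 intensity ratio per well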); conditions: HUVEC TNFa-induced p65 nuclear translocation; cell count: measured here: nuclei count (cytotoxicity indicator), at 2.08 µM; inhibition: at 2 µM, stronger effect = higher value, 0% TNFa-plus-vehicle, 100% no-TNFa wells
[2] = inhibitors of mutant huntingtin aggregation, primary screen, imaging, exon1htt(103Q)mCFP cells, high-content imaging (AID 483;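 active = visual image review flags a hit and inhibition of aggregation exceeds 20%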;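 note: compound exposure lasted 3 days before fixation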;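 for nuclei count: percent of the per-plate median nuclei count of sample wells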); conditions: exon1htt(103Q)mCFP cell line, aggregate imaging, at 2 µM; inhibition of aggregation: stronger effect = higher value; nuclei count: measured here: cell count, toxicity
[3] = inhibitors of E-selectin induction by TNFa, primary screen, imaging, HUVEC, immunofluorescence, MLSMR starter and 10KST1 sets (AID 487;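 active = visually confirmed hit in the image check and inhibition above 20%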;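 for inhibition: signal is fraction of cell area covered by stained E-selectin grains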;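 for nuclei count: 100% = median nuclei count of all wells on the same plate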); conditions: HUVEC TNFalpha-induced E-selectin immunofluorescence imaging, at 2 µM; inhibition: stronger effect = higher value; nuclei count: measured here: cell number, toxicity
[4] = target: Voltage-gated potassium channel subunit beta-2 (Rattus norvegicus) (UniProt P62483); test: KvBeta enzyme negative modulators, primary screen, biochemical, NADPH fluorescence (AID 622;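 active = fluorescence slope higher than the sample average by over 3 SD, cut at about -0.22 in these data, passing the limit was not always enough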;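 note: slope of raw intensity against log time taken from 70 to 1610 s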); conditions: recombinant KvBeta, 4-cyanobenzaldehyde reduction, at 10 µM, stronger effect = higher value
Voltage-gated potassium channel subunit beta-2 (Rattus norvegicus), sequence (P62483 whole entry, looked up): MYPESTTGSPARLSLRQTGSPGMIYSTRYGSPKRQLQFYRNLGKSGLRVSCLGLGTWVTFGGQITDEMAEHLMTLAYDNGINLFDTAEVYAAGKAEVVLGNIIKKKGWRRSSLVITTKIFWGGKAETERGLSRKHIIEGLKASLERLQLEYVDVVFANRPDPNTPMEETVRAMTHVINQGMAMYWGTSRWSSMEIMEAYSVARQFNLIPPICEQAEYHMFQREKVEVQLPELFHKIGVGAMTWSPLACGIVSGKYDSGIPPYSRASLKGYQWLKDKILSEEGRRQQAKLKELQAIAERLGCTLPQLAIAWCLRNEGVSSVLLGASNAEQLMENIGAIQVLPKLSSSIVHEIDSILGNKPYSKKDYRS

[5] = target: Voltage-gated potassium channel subunit beta-2 (Rattus norvegicus) (UniProt P62483); test: KvBeta positive modulators, primary screen, biochemical, NADPH fluorescence (AID 623;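 active = NADPH fluorescence slope more negative than the mean of all samples by about 3 SD, 99.7% confidence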;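 note: fluorescence intensity change per second fitted from 20 to 320 s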); conditions: Recombinant KvBeta, NADPH fluorescence decrease slope, 10 min; at 10 µM; stronger effect = lower value
[6] = target: Alpha-2C adrenergic receptor (Homo sapiens) (UniProt P18825); test: modulators of alpha2C/GIRK thallium flux, primary screen, cell-based, HEK293 alpha2C/GIRK1/2 (AID 624;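 active = fluorescence slope after compound addition differing from the mean of all screened samples at 99.7% confidence, in either direction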;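 note: slope of fluorescence ratio to pre-addition baseline per second over 15 to 24 s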); conditions: thallium flux BTC fluorescence, at 10 µM, actives lie on both sides
Alpha-2C adrenergic receptor (Homo sapiens), sequence (P18825 whole entry, looked up): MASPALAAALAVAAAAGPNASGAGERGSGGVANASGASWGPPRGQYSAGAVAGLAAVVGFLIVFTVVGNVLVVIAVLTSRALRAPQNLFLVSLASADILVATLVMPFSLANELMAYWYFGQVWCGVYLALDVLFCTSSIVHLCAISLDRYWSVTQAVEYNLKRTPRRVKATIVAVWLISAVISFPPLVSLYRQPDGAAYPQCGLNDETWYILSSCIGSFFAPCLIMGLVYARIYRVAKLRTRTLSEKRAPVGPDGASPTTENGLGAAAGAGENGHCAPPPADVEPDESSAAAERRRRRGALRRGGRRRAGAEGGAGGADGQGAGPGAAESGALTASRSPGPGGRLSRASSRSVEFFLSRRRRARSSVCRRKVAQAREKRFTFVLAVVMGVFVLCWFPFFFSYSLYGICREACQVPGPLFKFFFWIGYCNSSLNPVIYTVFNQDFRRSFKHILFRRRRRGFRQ

[7] = inhibitors of Sendai virus-induced IRF3 signaling, primary screen, TLR/RLR signaling modifier project, cell-based, Sendai virus stimulus, luciferase, 10K MLSCN set (AID 602276); conditions: HEK293 RL24 IRF3 luciferase reporter, at 10 µM, stronger effect = higher value;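 note: firefly luciferase from ISG56 promoter only with Renilla not read in this screen; 0% = Sendai virus plus DMSO and 100% = medium plus DMSO without virus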
[8] = inhibitors of poly I:C-induced TLR3 signaling, primary screen, cell-based, poly I:C stimulus, luciferase, 10K MLSCN set (AID 602277;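 active = inhibition of the reporter signal at or above 50%; inactive = inhibition below 50%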); conditions: HEK293-TLR3 RL24 IRF3 luciferase reporter, at 10 µM, stronger effect = higher value

Row | SMILES | cell count [1] | inhibition [1] | inhibition of aggregation [2] | nuclei count [2] [%] | inhibition [3] | nuclei count [3] [%] | fluorescence slope [4] | NADPH fluorescence slope [5] | slope [6] | inhibition [7] | inhibition [8]
1 | O=S(=O)(NCc1cn2ccsc2n1)c1ccc2c(c1)OCCO2 | 600 | 8.2% (inactive) | -3.9% (inactive) | 71 | 51.6% (inactive) | 72.2 | -0.502 (inactive) | -3.9e-05 (inactive) | 0.00564 (inactive) | 5.63% (inactive) | 11.2% (inactive)
2 | CCN(CC)Cc1c(C(=O)OC)nnn1-c1nonc1N | 476 | -0.2% (inactive) | 13.9% (inactive) | 99.5 | -18.2% (inactive) | 107 | -0.504 (inactive) | -0.000189 (inactive) | 0.00521 (inactive) | 4.14% (inactive) | 14.8% (inactive)
3 | COc1ccc(CCNC(=O)CSc2nncn2N)cc1OC | 641 | -3.2% (inactive) | 24.1% (inactive) | 81.6 | -29.4% (inactive) | 122 | -0.345 (inactive) | -1.6e-05 (inactive) | 0.00364 (inactive) | 12.1% (inactive) | 21.1% (inactive)
4 | O=C(Nc1ccc2c(c1)OCO2)OCc1ccccc1 | 449 | 1.6% (inactive) | -6% (inactive) | 101 | 8.4% (inactive) | 101 | -0.439 (inactive) | -5.5e-05 (inactive) | 0.0049 (inactive) | -47.7% (inactive) | -107% (inactive)
5 | O=C(Nc1cccnc1)c1ccc2c(c1)C(=O)N(Cc1cccnc1)C2=O | 386 | 1.4% (inactive) | 9% (inactive) | 105 | -26.9% (inactive) | 99.7 | -0.615 (inactive) | -1.2e-05 (inactive) | 0.00348 (inactive) | 5.57% (inactive) | 11.9% (inactive)
6 | Cc1ccc(NC(=O)CC2C(=O)NC3CCCCC3N2C(=O)c2ccc(F)cc2)cc1C (stereo not drawn) | 461 | -10.3% (inactive) | -9.9% (inactive) | 123 | -55.7% (inactive) | 178 | -0.478 (inactive) | 2.4e-05 (inactive) | 0.00684 (inactive) | 12.1% (inactive) | 15.6% (inactive)
7 | Cc1cc(NC(=O)c2cc3ccccc3o2)cc(C)c1OCC(=O)N1CCOCC1 | 388 | 7.3% (inactive) | -7% (inactive) | 121 | -11.8% (inactive) | 115 | -0.526 (inactive) | -4.4e-05 (inactive) | 0.00621 (inactive) | -1.27% (inactive) | -52% (inactive)
8 | Cc1cc(C)nc(/N=C2\NC(=O)CC(C(=O)O)N2c2ccc(Cl)cc2)n1 (stereo not drawn) | 639 | -9.7% (inactive) | 0.5% (inactive) | 101 | -44.1% (inactive) | 107 | -0.552 (inactive) | -2.8e-05 (inactive) | 0.00735 (inactive) | 11.6% (inactive) | 34.3% (inactive)
